Compounds with a hit are over-represented: about 4.5% of the library has one in this group of screens.
ZTA counter: ZTA (EBV) inhibition in EBNA-1 counter-screen; inhibition, % at 11 µM; hit rate 0.15% among 320,000; P03206; ZTA-DNA binding, fluorescence polarization; in the data active = inhibition above about 33%
TPT1 inhibitor: blocks Candida albicans tRNA 2'-phosphotransferase; inhibition, % at 5 µM; hit rate 0.81% among 300,000; recombinant caTPT1, FP RNA substrate dephosphorylation;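 active = inhibition above the mean of all tested compounds plus 3 SD, set per screening campaign, cut at about 24% in these data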;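 also: plate controls were DMSO alone for no effect and ferristatin control at 100 nM for full effect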
EBNA-1 inh: blocks EBNA-1 binding to DNA; EBNA-1 DNA binding, fluorescence polarization; inhibition, % at 14.8 µM; hit rate 0.34% among 300,000; AID 1950; in the data active = inhibition above about 28%
Rpn11 inh: Rpn11 (human) deubiquitinase inhibition; O00487; human 26S proteasome, Ub4-pepOG fluorescence polarization; 20S core pre-blocked with epoxomicin; inhibition, % at 20 µM; hit rate 0.59% among 360,000;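 active = inhibition at 20 µM, scaled to each plate's controls, above about 33%, limit read from the data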
Target sequence (O00487 whole entry, looked up): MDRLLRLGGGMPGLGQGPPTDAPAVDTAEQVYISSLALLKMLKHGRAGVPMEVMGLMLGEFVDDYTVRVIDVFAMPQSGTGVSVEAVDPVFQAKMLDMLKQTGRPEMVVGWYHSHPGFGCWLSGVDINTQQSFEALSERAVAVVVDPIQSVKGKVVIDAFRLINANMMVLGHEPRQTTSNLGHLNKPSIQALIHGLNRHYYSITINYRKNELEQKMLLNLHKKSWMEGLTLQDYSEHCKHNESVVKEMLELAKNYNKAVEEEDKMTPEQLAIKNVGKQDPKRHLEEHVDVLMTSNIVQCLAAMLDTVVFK
dFosB act: mouse delta FosB homodimer activation; hit rate 0.99% among 340,000; P13346; purified delta FosB, TAMRA-CDK5 oligo fluorescence polarization; percent of positive-control signal above neutral wells; AID 493131; activation, % at 25 µM;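 active = mean activation above about 17%, with every replicate also reaching it, limit read from the data, passing the limit was not always enough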
Target sequence (P13346 whole entry, looked up): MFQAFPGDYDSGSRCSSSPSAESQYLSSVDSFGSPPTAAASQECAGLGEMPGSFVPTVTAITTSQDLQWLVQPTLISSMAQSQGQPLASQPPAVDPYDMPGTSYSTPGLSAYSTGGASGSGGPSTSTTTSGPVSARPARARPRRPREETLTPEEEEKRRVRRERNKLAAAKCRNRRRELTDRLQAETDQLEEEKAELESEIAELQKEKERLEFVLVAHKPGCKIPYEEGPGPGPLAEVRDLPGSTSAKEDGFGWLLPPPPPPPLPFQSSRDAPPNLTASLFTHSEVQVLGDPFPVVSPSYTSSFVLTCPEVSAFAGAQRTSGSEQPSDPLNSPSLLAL
GRIN3A LBD mod: modulators (binders) of human NR3A ligand-binding domain; NR3A LBD differential scanning fluorimetry, Tm shift; 0% = protein alone, 100% = glycine-bound protein; Tm shift relative to glycine control, % at 25 µM; hit rate 2.5% among 340,000; AID 1259313;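 active = melting temperature shift of at least 10% of the positive control shift, at one fixed dose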
* = called active by the depositor; ? = inconclusive; nt = not tested or not shown.

SMILES	ZTA counter	TPT1 inhibitor	EBNA-1 inh	Rpn11 inh	dFosB act	GRIN3A LBD mod
Cc1cc(NC(=O)CC(C)C)c(=O)n(Cc2ccccc2F)c1	-2.3	4.1	3.9	9.8	-0.8	5.1
Cc1ccc(S(=O)(=O)c2nc(Nc3ccccc3C#N)sc2Cl)cc1	24.5	-2.9	2.6	-0.1	-5.4	-5.9
COc1ccc(OC)c(NC(=O)Nc2ccc3[nH]ccc3c2)c1	-6.1	0.6	-5.6	-8.1	nt	10.6*
CCOc1ccccc1N(C)S(=O)(=O)c1ccc2c(c1)CC(C)N2C(=O)C1CC1 (stereo unspecified)	-17.8	-2.9	-1.6	-1.6	-4.5	1.9
COc1cnn(-c2ccc(C)cc2)c(=O)c1SCc1ccccc1	0.3	-1.4	0.9	-1.8	-0.6	-1.0
CN(C)S(=O)(=O)c1cccc(NC(=S)Nc2ccc(Cl)cc2Cl)c1	-3.2	0.9	-7.7	1.2	-5.0	1.9
CN(C)Cc1c(C(=O)N/N=C/c2ccoc2)nnn1-c1nonc1N	-16.4	-1.2	-9.3	-5.0	-4.6	5.4
O=C(COc1ccc(/C=N/NC(=O)c2ccc(O)cc2)cc1)Nc1cccc([N+](=O)[O-])c1	18.0	0.0	11.3	14.8	?	31.1*
CCOC(=O)c1ccc(N/C=C/C(=O)c2ccco2)cc1	3.8	1.7	8.1	20.8	-1.1	-2.1
CCCC(=O)Nc1ccc(-c2csc(N/N=C\c3ccncc3)n2)cc1	5.1	-3.0	0.7	-4.7	-16.1	17.7*
CCn1cc(CNC(=O)c2cc(COc3ccc(F)cc3Cl)on2)cn1	-23.7	-6.1	-7.4	-9.5	-1.2	116.1*
C=CCNCCCCOc1cccc(Br)c1	-6.4	1.7	1.9	1.0	-2.5	27.9*
CCc1ccc(NC(=O)CSc2nnc(-c3cnccn3)n2C)cc1	2.3	0.3	11.0	-0.2	-7.9	1.8
CCCC(C(=O)NCCC(C)C)N(Cc1ccccc1)C(=O)c1snc(C(N)=O)c1N (stereo unspecified)	-4.3	-0.1	7.1	-1.6	-6.2	-3.5
O=C(Nc1ccncc1)c1cc2ccccc2cc1O	10.2	-1.7	4.7	-7.3	-4.7	5.2
CCOC(=O)C1CCN(C(=O)c2ccc(C)c(S(=O)(=O)N3CCCC3)c2)CC1	-6.3	-3.7	-0.9	-2.4	-19.7	11.1*
CCCCNC(=S)NNC(=O)c1c(C)nc2ccccn12	7.3	-2.1	-1.5	-6.2	-0.1	1.1
O=C(/C=C/Nc1ccc(S(=O)(=O)Nc2ncccn2)cc1)c1ccc(Cl)c(Cl)c1	-4.7	3.9	-3.9	53.6*	-27.3	3.5
O=C(Nc1cccnc1)c1cccnc1Cl	10.8	2.1	-9.3	-14.9	-0.8	-0.1
CCOc1ccc(NC(=O)CC2C(=O)N(C)C(=S)N2Cc2ccco2)cc1 (stereo unspecified)	1.8	5.5	-11.6	-3.0	0.4	17.4*
CC(C)(C)N1C(=O)[C@H]2[C@@H](c3ccc(Br)cc3)N3C(=O)N(c4cccc(Br)c4)C(=O)[C@@]3(Cc3ccccc3)[C@H]2C1=O	11.7	-0.8	19.0	5.2	-3.8	10.1*
CCN1/C(=C/C(C)=C/c2sc3ccccc3[n+]2CC)Sc2ccccc21	-1.6	-40.6	-0.6	121.2*	507.4*	-14.4
CS(=O)(=O)c1ccc(C(=O)OCC(=O)NC(=O)C2CCCCC2)cc1[N+](=O)[O-]	-19.9	-0.7	-14.4	2.5	-4.0	18.9*
O=C(NCc1ccco1)c1cccc2c1C(=O)c1ccc(/C=C/c3ccccc3)cc1S2(=O)=O	nt	nt	nt	16.1	-3.2	-3.0
COc1cccc(C(=O)Nc2cccc(-c3nnc(-c4ccccc4)o3)c2)c1	-3.1	0.3	-3.7	0.1	-28.3	7.3
SMILES	ZTA counter	TPT1 inhibitor	EBNA-1 inh	Rpn11 inh	dFosB act	GRIN3A LBD mod
COc1cc(C(=O)NCc2nc(C)cs2)ccc1OC1CCN(C(C)=O)CC1	9.2	-1.0	-0.5	-10.9	-1.9	11.7*
COc1ccc(CCN2CC(C(=O)NCc3nc4ccccc4n3C)CCC2=O)cc1 (stereo unspecified)	2.0	1.0	-10.5	0.1	4.4	-1.0
Cc1ccc(C)c(N2CCN(C(=O)CCc3nc(-c4ccc(Br)cc4)no3)CC2)c1	nt	nt	nt	-4.4	2.8	17.2*
Cc1cc(C)n2nc(C(=O)NCc3ccccc3)nc2n1	3.1	3.6	-6.3	6.3	-4.6	24.0*
CCn1c(=S)sc2c(=O)n(CC(=O)Nc3cccc(Cl)c3)c(C)nc21	0.1	-1.5	-12.0	1.3	7.6	33.1*
CC1=CC(=C(C#N)c2nc3ccccc3s2)C=C(C)N1CC1CCCO1 (stereo unspecified)	-14.6	6.9	-3.2	4.4	-9.9	-4.3
Cc1cc(Br)ccc1NC(=O)CNC(=O)Cc1ccc(S(=O)(=O)N2CCOCC2)s1	-3.2	1.1	-6.3	3.6	-8.1	-3.4
O=C(Nc1nc2ccccc2s1)C1CC(=O)N(c2ccccc2)C1 (stereo unspecified)	-11.1	-2.9	0.0	-11.6	-7.8	-1.7
COc1ccc(N2CCN(CCCNC(=O)C3CCC(CNc4nc(=S)[nH]c5ccccc45)CC3)CC2)cc1 (stereo unspecified)	16.4	-1.8	7.3	2.4	-0.7	-1.9
CNC(=S)Nc1ccc(-c2nc3ccc(C)cc3s2)cc1	-7.1	1.7	-9.8	6.8	2.1	28.3*
Cc1ccc(Nc2nc3ccccc3n3nnnc23)cc1	-1.6	5.7	34.2*	10.6	-7.0	-0.1
CC(=O)Nc1ccc2nc(SCC(=O)Nc3ccc(N4CCOCC4)c(Cl)c3)sc2c1	-2.1	1.3	-8.9	0.3	-4.7	25.0*
COc1cccc(Oc2cn[nH]c2-c2ccc(O)cc2O)c1	2.6	0.2	8.8	-2.8	-7.5	28.3*
CC(NC(=O)COC(=O)c1cc(NS(=O)(=O)c2ccc(Cl)c([N+](=O)[O-])c2)ccc1O)C1CC2CCC1C2 (stereo unspecified)	-5.2	-2.2	1.6	15.2	-5.5	12.7*
CCOc1ccc(NC2=C(Cl)C(=O)N(C3CCCCC3)C2=O)cc1	7.8	-5.1	-8.4	2.0	-5.3	16.8*
CCOC(=O)N1CCN(c2ccc(F)cc2[N+](=O)[O-])CC1	-5.2	2.9	-8.4	-7.5	2.6	22.9*
COc1ccc(CCNC(=O)C(=O)NCC2OCCN2S(=O)(=O)c2ccccc2)cc1 (stereo unspecified)	0.5	3.0	2.9	2.7	-3.0	-1.2
Cc1noc(C)c1S(=O)(=O)N(C)C[C@H]1Oc2c(NC(=O)Nc3ccc(C(F)(F)F)cc3)cccc2C(=O)N([C@H](C)CO)C[C@@H]1C	nt	nt	nt	-4.1	5.9	10.5*
C=CC[C@H](CC(=O)N(CCO)Cc1ccccc1)C(=O)NCCOC(=O)[C@@H](CC=C)CC(=O)OC(C)(C)C	nt	nt	nt	1.4	-12.4	-2.5

Screening data as filed in PubChem BioAssay.
